In PubChem BioAssay (EPA / NIEHS):
Calls of active or inactive are those of the source. How the source made its calls: active means hit-call score of the fitted dose curve at least 0.9, where 1 is the maximum; inactive means score below 0.9.

Tests used:
Details in all cases: mRNA level, 48 h; actives raise or lower the signal
[1] = read-out: adenosine kinase (ADK) gene, ADK (gene 132); test: LTEA_HepaRG_ADK: Life Technologies and Expression Analysis (LTEA) Assay for adenosine kinase (ADK) gene using HepaRG (AID 2283471)
Procedure, shortened: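 ADK expression quantified by qRT-PCR, normalised to three housekeeping genes, after 48 h exposure of HepaRG cells to eight concentrations (top 100 uM, half-log steps, duplicate, 0.5% DMSO). Up- or down-regulation fitted relative to vehicle.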

[2] = read-out: Alpha-fetoprotein (AFP) gene, AFP (gene 174); test: LTEA_HepaRG_AFP: Life Technologies and Expression Analysis (LTEA) Assay for Alpha-fetoprotein (AFP) gene using HepaRG (AID 2283472)
Procedure, shortened: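 HepaRG, single lot; 48 h post-plating -> serum-free induction medium; cpd 8-pt, 100 uM top, half-log, 0.5% DMSO, duplicate, 48 h. RNA -> qRT-PCR AFP, norm ACTB/GAPDH/POLR2A. Bidirectional fit vs DMSO.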

BCL2L11 (gene 10018) = test: LTEA_HepaRG_BCL2L11: Life Technologies and Expression Analysis (LTEA) Assay for Bcl-2 (BCL2L11) gene using HepaRG (AID 2283473)
Procedure, shortened: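 Differentiated human HepaRG cells in serum-free induction medium were exposed in duplicate for 48 h to eight concentrations (top 100 uM, half-log steps, 0.5% DMSO). BCL2L11 mRNA was quantified by TaqMan qRT-PCR, normalized to ACTB/GAPDH/POLR2A, bidirectional fit versus DMSO.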

[3] = read-out: Apolipoprotein A-V (APOA5) gene, APOA5 (gene 116519); test: LTEA_HepaRG_APOA5: Life Technologies and Expression Analysis (LTEA) Assay for Apolipoprotein A-V (APOA5) gene using HepaRG (AID 2283474)
Procedure, shortened: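 Differentiated human HepaRG cells were exposed in duplicate for 48 h to eight half-log concentrations from 100 uM in 0.5% DMSO. APOA5 mRNA was quantified by TaqMan qRT-PCR, normalized to ACTB, GAPDH and POLR2A, and fitted bidirectionally against DMSO.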

[4] = read-out: Apoptosis regulator Bcl-2 (Homo sapiens) (UniProt P10415); test: LTEA_HepaRG_BCL2: Life Technologies and Expression Analysis (LTEA) Assay for Bcl-2 gene using HepaRG (AID 2283475)
Procedure, shortened: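 HepaRG, plated 48 h then switched to serum-free induction medium; dosed 48 h, 8 conc. (max 100 uM, half-log steps), duplicate, 0.5% DMSO. Lysis in RLT, RNA isolated, TaqMan qRT-PCR for BCL2; ACTB/GAPDH/POLR2A normalisation; bidirectional fit vs DMSO.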

[5] = read-out: Bcl-2 (BID) gene, BID (gene 637); test: LTEA_HepaRG_BID: Life Technologies and Expression Analysis (LTEA) Assay for Bcl-2 (BID) gene using HepaRG (AID 2283476)
Procedure, shortened: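 Transcript levels of BID, measured by qRT-PCR and normalized to three housekeeping genes, were fitted bidirectionally against DMSO controls. Cells were HepaRG, dosed 48 h at up to 100 uM.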

Caspase-3 (Homo sapiens) = Caspase-3 (Homo sapiens) (UniProt P42574); test: LTEA_HepaRG_CASP3: Life Technologies and Expression Analysis (LTEA) Assay for cysteine-aspartic acid protease (CASP3) using HepaRG (AID 2283477)
Sequence of Caspase-3 (Homo sapiens) (P42574 whole entry, looked up): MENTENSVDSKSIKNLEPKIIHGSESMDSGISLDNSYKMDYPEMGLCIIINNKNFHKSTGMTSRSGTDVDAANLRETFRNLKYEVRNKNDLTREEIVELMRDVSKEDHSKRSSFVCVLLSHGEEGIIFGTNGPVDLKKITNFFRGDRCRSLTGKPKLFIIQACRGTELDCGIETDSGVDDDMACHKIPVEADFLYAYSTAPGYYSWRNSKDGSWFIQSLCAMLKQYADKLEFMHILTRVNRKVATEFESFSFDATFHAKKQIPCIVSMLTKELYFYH
Procedure, shortened: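 Differentiated human HepaRG cells in serum-free induction medium were exposed 48 h to 8-point half-log concentrations from 100 uM (0.5% DMSO vehicle). CASP3 mRNA was measured by qRT-PCR, normalised to ACTB, GAPDH and POLR2A, with bidirectional fitting against DMSO.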

[6] = read-out: Cytochrome P450 (CYP24A1), CYP24A1 (gene 1591); test: LTEA_HepaRG_CYP24A1: Life Technologies and Expression Analysis (LTEA) Assay for Cytochrome P450 (CYP24A1) using HepaRG (AID 2283478)
Procedure, shortened: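 Differentiated HepaRG cells, pre-cultured 48 h, were exposed in duplicate for 48 h in serum-free induction medium to 8 half-log concentrations (top 100 uM, 0.5% DMSO). CYP24A1 mRNA was quantified by TaqMan qRT-PCR, normalized to ACTB/GAPDH/POLR2A, fitted bidirectionally versus DMSO.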

[7] = read-out: Cytochrome P450 (CYP1A2), CYP1A2 (gene 1544); test: LTEA_HepaRG_CYP1A2: Life Technologies and Expression Analysis (LTEA) Assay for Cytochrome P450 (CYP1A2) using HepaRG (AID 2283479)
Procedure, shortened: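 Differentiated human HepaRG cells in serum-free induction medium were exposed in duplicate for 48 h to 8-point half-log concentrations up to 100 uM in 0.5% DMSO. CYP1A2 mRNA measured by qRT-PCR, normalized to ACTB, GAPDH, POLR2A; bidirectional fit vs DMSO.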

[8] = read-out: cysteine-aspartic acid protease (CASP8), CASP8 (gene 841); test: LTEA_HepaRG_CASP8: Life Technologies and Expression Analysis (LTEA) Assay for cysteine-aspartic acid protease (CASP8) using HepaRG (AID 2283480)
Procedure, shortened: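 HepaRG, 48 h exposure, duplicate wells; 8 conc, half-log from 100 uM, 0.5% DMSO. Serum-free induction medium. CASP8 mRNA by TaqMan qRT-PCR, norm. ACTB/GAPDH/POLR2A; gain/loss fitted vs DMSO.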

[9] = read-out: Cytochrome P450 (CYP2B6), CYP2B6 (gene 1555); test: LTEA_HepaRG_CYP2B6: Life Technologies and Expression Analysis (LTEA) Assay for Cytochrome P450 (CYP2B6) using HepaRG (AID 2283481)
Procedure, shortened: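 Differentiated HepaRG cells, serum-free induction medium, exposed 48 h in duplicate to 8-point half-log concentrations from 100 uM in 0.5% DMSO. CYP2B6 mRNA by qRT-PCR, normalized to ACTB, GAPDH, POLR2A; bidirectional fit versus DMSO.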

[10] = read-out: Cytochrome P450 2C19 (Homo sapiens) (UniProt P33261); test: LTEA_HepaRG_CYP2C19: Life Technologies and Expression Analysis (LTEA) Assay for CYP2C19 using HepaRG (AID 2283482)
Procedure, shortened: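 Differentiated human HepaRG cells were exposed for 48 h in serum-free induction medium to 8 concentrations (top 100 uM, half-log steps, 0.5% DMSO). CYP2C19 mRNA was measured by qRT-PCR, normalized to ACTB/GAPDH/POLR2A, and fitted bidirectionally against DMSO.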

CYP2C8 (gene 1558) = test: LTEA_HepaRG_CYP2C8: Life Technologies and Expression Analysis (LTEA) Assay for CYP2C8 using HepaRG (AID 2283483)
Procedure, shortened: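 CYP2C8 mRNA induction or loss, by qRT-PCR normalized to ACTB/GAPDH/POLR2A, is read in HepaRG cells after 48 h treatment. Concentrations run from 100 uM down in half-log dilutions, with 0.5% DMSO as vehicle and baseline.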

CYP2C9 (gene 1559) = test: LTEA_HepaRG_CYP2C9: Life Technologies and Expression Analysis (LTEA) Assay for CYP2C9 using HepaRG (AID 2283484)
Procedure, shortened: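 Cells plated 48 h, switched to serum-free induction medium, then treated in duplicate for 48 h at eight concentrations (max 100 uM, 0.5% DMSO). RNA then analysed by qRT-PCR for CYP2C9; curves fitted in both directions relative to DMSO.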

CYP2E1 (gene 1571) = test: LTEA_HepaRG_CYP2E1: Life Technologies and Expression Analysis (LTEA) Assay for CYP2E1 using HepaRG (AID 2283485)
Procedure, shortened: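 Human liver line HepaRG, plated 48 h, then serum-free induction medium + chemical x 48 h; 8-pt CRC from 100 uM, half-log, 0.5% DMSO, n=2. Readout: CYP2E1 mRNA qRT-PCR vs ACTB/GAPDH/POLR2A; bidirectional fit vs DMSO.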

CYP4A11 (gene 1579) = test: LTEA_HepaRG_CYP4A11: Life Technologies and Expression Analysis (LTEA) Assay for CYP4A11 using HepaRG (AID 2283486)
Procedure, shortened: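 Differentiated HepaRG cells, serum-free induction medium, exposed 48 h in duplicate to 8-point half-log series from 100 uM in 0.5% DMSO. CYP4A11 mRNA measured by qRT-PCR, normalized to ACTB, GAPDH, POLR2A; bidirectional fit versus DMSO.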

[11] = read-out: Cytochrome P450 3A4 (Homo sapiens) (UniProt P08684); test: LTEA_HepaRG_CYP3A4: Life Technologies and Expression Analysis (LTEA) Assay for CYP3A4 using HepaRG (AID 2283487)
Procedure, shortened: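 Differentiated HepaRG cells, plated 48 h, then dosed 48 h in serum-free induction medium with 0.5% DMSO, 8 half-log concentrations up to 100 uM, duplicate. CYP3A4 mRNA by qRT-PCR, normalized to ACTB/GAPDH/POLR2A; bidirectional fit versus DMSO.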

[12] = read-out: DNA damage-inducible transcript 3 (DDIT3), DDIT3 (gene 1649); test: LTEA_HepaRG_DDIT3: Life Technologies and Expression Analysis (LTEA) Assay for DNA damage-inducible transcript 3 (DDIT3) using HepaRG (AID 2283488)
Procedure, shortened: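 HepaRG plated 48 h, switched to serum-free induction medium, dosed 48 h (100 uM top, half-log, 8 pts, 0.5% DMSO, n=2); RNA isolated; DDIT3 by qRT-PCR; bidirectional curve fit vs DMSO.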

[13] = read-out: Pro-epidermal growth factor (Homo sapiens) (UniProt P01133); test: LTEA_HepaRG_EGF: Life Technologies and Expression Analysis (LTEA) Assay for Epidermal growth factor (EGF) using HepaRG (AID 2283489)
Procedure, shortened: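 Differentiated human HepaRG cells, plated 48 h then switched to serum-free induction medium, were exposed for 48 h to test chemicals (8-point half-log series, top 100 uM, 0.5% DMSO). EGF mRNA was quantified by qRT-PCR, normalized to ACTB, GAPDH, POLR2A.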

[14] = read-out: Early growth response protein 1 (EGR1) transcription factor, EGR1 (gene 1958); test: LTEA_HepaRG_EGR1: Life Technologies and Expression Analysis (LTEA) Assay for Early growth response protein 1 (EGR1) transcription factor using HepaRG (AID 2283490)
Procedure, shortened: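 Read-out is EGR1 mRNA level by qRT-PCR, normalized to three housekeeping genes and analysed for gain or loss of signal against 0.5% DMSO. Source cells: human HepaRG, treated 48 h at up to 100 uM in half-log dilutions.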

Measured: AC50

Sequence of Cytochrome P450 2C19 (Homo sapiens) (P33261 whole entry, looked up): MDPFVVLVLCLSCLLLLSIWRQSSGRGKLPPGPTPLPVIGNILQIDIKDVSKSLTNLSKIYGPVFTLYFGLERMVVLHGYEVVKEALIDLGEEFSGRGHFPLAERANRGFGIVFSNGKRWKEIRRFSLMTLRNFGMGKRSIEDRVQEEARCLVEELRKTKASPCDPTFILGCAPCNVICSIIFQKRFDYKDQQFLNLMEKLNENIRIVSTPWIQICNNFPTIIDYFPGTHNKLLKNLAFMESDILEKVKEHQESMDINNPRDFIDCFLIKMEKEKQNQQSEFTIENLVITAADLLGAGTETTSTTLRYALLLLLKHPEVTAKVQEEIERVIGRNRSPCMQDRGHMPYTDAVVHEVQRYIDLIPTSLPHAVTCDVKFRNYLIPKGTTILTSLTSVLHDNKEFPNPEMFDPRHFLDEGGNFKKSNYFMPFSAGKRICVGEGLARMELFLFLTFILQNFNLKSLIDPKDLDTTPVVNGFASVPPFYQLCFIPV
Sequence of Cytochrome P450 3A4 (Homo sapiens) (P08684 whole entry, looked up): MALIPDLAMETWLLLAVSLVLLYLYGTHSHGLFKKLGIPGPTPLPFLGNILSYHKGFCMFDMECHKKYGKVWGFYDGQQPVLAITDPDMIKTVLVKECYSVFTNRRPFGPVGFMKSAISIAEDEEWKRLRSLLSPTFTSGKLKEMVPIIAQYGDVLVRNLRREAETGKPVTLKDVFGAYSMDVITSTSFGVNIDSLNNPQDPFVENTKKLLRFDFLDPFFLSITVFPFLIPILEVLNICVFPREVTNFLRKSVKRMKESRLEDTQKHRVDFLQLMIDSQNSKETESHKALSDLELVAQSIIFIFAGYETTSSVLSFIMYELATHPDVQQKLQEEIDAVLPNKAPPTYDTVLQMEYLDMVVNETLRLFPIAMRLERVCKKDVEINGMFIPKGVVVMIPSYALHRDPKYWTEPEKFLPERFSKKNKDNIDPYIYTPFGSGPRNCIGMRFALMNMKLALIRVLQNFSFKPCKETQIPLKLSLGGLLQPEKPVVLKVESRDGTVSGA
Sequence of Apoptosis regulator Bcl-2 (Homo sapiens) (P10415 whole entry, looked up): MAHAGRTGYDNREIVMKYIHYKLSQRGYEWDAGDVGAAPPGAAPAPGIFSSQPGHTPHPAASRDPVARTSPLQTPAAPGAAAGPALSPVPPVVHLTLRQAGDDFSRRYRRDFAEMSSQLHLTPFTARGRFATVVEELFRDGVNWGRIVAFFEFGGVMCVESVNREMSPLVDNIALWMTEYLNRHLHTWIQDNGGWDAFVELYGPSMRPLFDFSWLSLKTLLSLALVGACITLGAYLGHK

CC(C)(C)C(=O)C(Oc1ccc(Cl)cc1)n1cncn1 (stereo not drawn)
active: [9] 5.18 µM | [10] 10.7 µM | CYP2C8 (gene 1558) 15.4 µM | CYP2E1 (gene 1571) 31.1 µM | CYP4A11 (gene 1579) 50 µM | [11] 2.67 µM
inactive: all other assays above

COC(=O)N(C(=O)N1CO[C@@]2(C(=O)OC)Cc3cc(Cl)ccc3C2=N1)c1ccc(OC(F)(F)F)cc1
active: [2] 40 µM | BCL2L11 (gene 10018) 12.7 µM | [7] 10.4 µM | [9] 0.89 µM | [10] 9.46 µM | CYP2C9 (gene 1559) 64.8 µM | CYP2E1 (gene 1571) 24 µM | CYP4A11 (gene 1579) 25.6 µM | [11] 9.42 µM
inactive: all other assays above

CC(C)NC(=O)N1CC(=O)N(c2cc(Cl)cc(Cl)c2)C1=O
active: [2] 13.2 µM | [3] 22.7 µM | [7] 8.18 µM | [9] 3.63 µM | CYP2E1 (gene 1571) 13.2 µM | [11] 2.97 µM | [13] 12.8 µM
not listed: CYP4A11 (gene 1579)
inactive: all other assays above

CCOc1nc(F)cc2nc(S(=O)(=O)Nc3c(Cl)cccc3Cl)nn12
active: [1] 41.3 µM | [2] 25.3 µM | [9] 13.2 µM | CYP2E1 (gene 1571) 20.3 µM | [11] 1.85 µM
inactive: all other assays above

O=P(O)(O)CCCl
active: [10] 0.396 µM
inactive: all other assays above

COCC(C)N(C(=O)CCl)c1c(C)csc1C (stereo not drawn)
active: [9] 2.05 µM | CYP2E1 (gene 1571) 64.6 µM | [13] 50 µM
not listed: [11]
inactive: all other assays above
